A549 tox – Nrf2 qHTS screen for inhibitors: counterscreen for cytotoxicity. AID 504648, 2011. 0.16% of 390,000 active. A549 ARE-Fluc cells, CellTiter-Fluor viability, 18-24 h. Potency, µM (highest dose often 46 µM), without a hit: top-dose activity change, negative = cytotoxicity, usual class: inhibitors; also: potency is read from the fitted curve at half-maximal effect; % is scaled to controls: 0 for no effect and ±100 for the full control effect
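A549 ARE_Fluc cells in 5% FBS OPTI-MEM were exposed to compounds in concentration-response for 18-24 h at 37 deg C. Viability was read by CellTiter-Fluor fluorescence (Ex 405/Em 525) after 30 min, before the luciferase read.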
CCT chaperon mod – High-Throughput Screening for Modulators of Cytosolic Chaperonin Activity; purified chaperonin ATPase assay, HTRF ADP detection, 30 min; activity change, % (concentration not given with the values), hits read low; 0.3% of 360,000 active; in the data active = activity change below about -30%; also: % is scaled to controls: 0 for no effect and ±100 for the full control effect
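TRiC at 40 or 20 nM final (batch-dependent) in 30 mM Tris pH 7.4, 100 mM KCl, 5 mM MgCl2, 1 mM DTT, with compound at single 76 uM and 10 uM ATP, 30 min at 37 deg C. ADP detected by HTRF Transcreener, 665/615 ratio.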
Nrf2 block – Nrf2 qHTS screen for inhibitors; 2.1% of 360,000 active; Potency, µM (highest dose often 46 µM), for inactives: at the highest dose activity change, negative = inhibition, actives largely listed as inhibitors; A549 ARE-Fluc reporter, luciferase luminescence, 18-24 h; also: potency is read from the fitted curve at half-maximal effect; % is scaled to controls: 0 for no effect and ±100 for the full control effect; nearly all actives have a fitted effect of over 60% in size
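Concentration-response testing used A549 ARE_Fluc cells at 5000 cells/well. Following an 18-24 h compound incubation, viability was read by fluorescence (Ex 405/Em 525) and luciferase output by luminescence.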
TCR activator – Activators of T cell receptors: qHTS campaign; AID 504894, 2011; 330,000 tested, under 10 active; Potency, µM (top dose mostly 9.22 µM), inactives show top-dose activation of IL-2 secretion, hits mostly activators; primary human leukocytes, anti-CD3, IL-2 HTRF, 48 h; also: % of control where 0% means no effect
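Primary human leukocytes were stimulated with a-CD3 beads plus compounds for 48 hr without co-stimulation; secreted IL-2 was quantified by HTRF using a-IL-2-K (europium cryptate) and a-IL-2-d2, excited at 320nm with acceptor emission read at 665nm.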
Nrf2 ARE act – qHTS of Nrf2 Activators; AID 624171, 2012; Potency, µM (top dose mostly 46.1 µM), for the others: at the top dose activation, usual class: activators; 0.31% of 410,000 active; AREc32 ARE-luciferase reporter (MCF7-derived line), luminescence, 24 h; also: potency is read from the fitted curve at half-maximal effect; % of control where 0% means no effect; nearly all actives have a fitted effect of over 65% in size
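AREc32_Fluc, 1000 cells/well, OPTI-MEM + 5% FBS, o/n 37 deg C 5% CO2; 23 nL cpd by pin tool, 24 hr; Steady-Glo 30 min RT, luminescence.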
A-T KAP1 phos – qHTS Assay for Identifying a Potential Treatment of Ataxia-Telangiectasia. F2112 A-T fibroblasts, KAP-1 phosphorylation AlphaLISA; neocarzinostatin DNA damage 30 min before lysis. Potency, µM (series often up to 57.5 µM), inactives show at the highest dose activation, most hits filed as activators. 0.19% of 320,000 active; also: potency is read from the fitted curve at half-maximal effect; % of control where 0% means no effect; nearly all actives have a fitted effect of over 45% in size
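hTERT-immortalized A-T patient fibroblasts (F2112), 500 cells/well in OPTI-MEM, 1% FBS, got compounds for 60 min, then NCS for 30 min at 37C. Lysates were then assayed for phospho-KAP-1 by AlphaLISA (anti-pKAP1 donor, anti-KAP1 acceptor beads), 6 hr at 25C.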
* = called active by the depositor; ? = inconclusive; . = no result shown; [ ] = dose if it differs, or a comment. Shown are actives, neighbours in structure and some others; about 2.6% of the full set was active somewhere. Unless noted, calls follow the shape of the dose curve; as a rule, active = well fitted curve in the direction sought with a large enough effect; inconclusive = small, poorly fitted or top-dose-only effect, or another doubt; inactive = no such curve, though single readings can be large; an effect the other way counts as inactive or inconclusive.

SMILES	A549 tox	CCT chaperon mod	Nrf2 block	TCR activator	Nrf2 ARE act	A-T KAP1 phos
O=C(Nc1ccc(Oc2ccccc2)nc1)C1CCN(Cc2ccco2)CC1	3%	1	-28%	5%	0%	6%
CCOc1cc(N2CCOCC2)c(OCC)cc1NC(=O)Cn1cnc2c(=O)n(C)c(=O)n(C)c21	-1%	-3	12%	3%	-1%	-7%
COc1ccc(OC)c(CNC(=O)CCCn2nc(C)c3c(C)n(-c4ccc(C)cc4)nc3c2=O)c1	18%	.	-13%	.	3%	.
COC(=O)c1c(NC(=O)CN2CCC3(O)CCCCC3C2c2cc(OC)ccc2OC)sc(C)c1C (stereo not given)	-24%	-1	18µM*	-6%[46.1 µM]	3%	-1%
CCc1ccc(CNC(=O)c2ccc(-c3nc(CSc4ccc(C)cc4)c(C)o3)cc2)cc1	-4%	.	?	.	-1%	.
COc1ccc(NS(=O)(=O)c2ccc(-c3cnc(C4CC4)o3)cc2)cc1Cl	?	.	.	.	0%	.
CCOc1ccc(Nc2sc(C(=O)c3cccc(OC)c3)c(N)c2S(=O)(=O)c2ccccc2)cc1	-6%	.	.	.	-1%	.
FC(F)(F)c1ccccc1NC(=S)N1CCN(Cc2ccc3c(c2)OCO3)CC1	-2%	-3	18µM*	6%	0%	8%
COc1ccc(S(=O)(=O)NCC(c2ccco2)N2CCN(c3ccc(F)cc3)CC2)cc1C (stereo not given)	1%	.	.	.	5%	.
O=C(CN1C(=O)/C(=C/c2cccc(Cl)c2)SC1=S)NC1C=CS(=O)(=O)C1 (stereo not given)	1%	-2	11%	2%	14µM*	-7%
O=C(N/N=C/C=C/c1ccco1)c1cccc([N+](=O)[O-])c1	8%	2	12%	1%[46.1 µM]	2.2µM*	1%
COc1ccc(-c2csc(NC(=O)CSCC(=O)Nc3cc(C)on3)n2)cc1OC	-5%	-1	?	10%	2%	-1%
COc1ccc(C2Nc3ccccc3C(=O)N2Cc2ccccc2)cc1COc1ccc(NC(C)=O)cc1 (stereo not given)	-14%	.	14%	.	.	.
O=C1c2ccccc2C(=O)N1c1cccc2ccncc12	5%	.	6%	.	.	.
CCOc1cc(C2NC(=O)c3c(sc4c3CCN(C)C4)N2)ccc1OC(=O)c1ccccc1Cl (stereo not given)	-7%	.	8.2µM*	.	-2%	.
O=C1c2ccccc2C(=O)N1c1cncc2ccccc12	4%	.	21%	.	.	.
COc1ccc(NS(=O)(=O)c2csc(C(N)=O)c2)cc1	-8%	-2	1%	2%	0%	1%
O=C(Nc1ccc(Oc2ccccc2)nc1)C1CCN(Cc2cccc(F)c2)CC1	?	1	18µM*	2%	2%	-1%
Cc1ccc(NC(=O)Nc2cccnc2)cc1NC(=O)Nc1cccnc1	-16%	-2	18µM*	10%	0%	1.3µM*
CC1(C)N=C(N)N=C(N)N1c1cccc(CN)c1	0%	1	-13%	0%	2%	28µM*
Cc1ccc(S(=O)(=O)N2CCN(c3nc(-c4cccs4)nc(C)c3C)CC2)cc1	7%	.	6%	.	.	.
Cc1ccccc1OCc1nnc(SCC(=O)Nc2ccc3nc(SCC(=O)NC(C)(C)C)sc3c2)n1C	-14%	0	?	2%	3%	5%
O=S(=O)(c1ccc2c(c1)OCCO2)N1CCN(S(=O)(=O)c2ccc(F)c(F)c2F)CC1	-4%	.	5%	.	.	.
Cc1ccc(-n2c(O)c(C=NCc3ccccn3)c3ccccc3c2=O)cc1C	-15%	0	10µM*	-7%[46.1 µM]	10%	-3%
COc1cc(OC)c2c(C)cc(=O)oc2c1C(CCN1CCCC(C)C1)c1ccc(N(C)C)cc1 (stereo not given)	-17%	.	14%	.	.	.
SMILES	A549 tox	CCT chaperon mod	Nrf2 block	TCR activator	Nrf2 ARE act	A-T KAP1 phos
COc1ccccc1Nc1nnc(SCc2nnc(-c3cc(OC)c(OC)c(OC)c3)o2)s1	3%	0	-16%	3%[46.1 µM]	3%	6%
Cc1ccc(O)c(N=Cc2sc3ccccc3c2Cl)c1	-5%	1	2%	-9%[46.1 µM]	?	0%
O=C(Nc1nc2ccccc2n1Cc1ccccc1)c1ccco1	-14%	-3	16µM*	-8%	0%	5%
CC(C)Nc1ncnc2ccc(Br)cc12	-8%	-15	10µM*	0%[46.1 µM]	-2%	-2%
CC(=O)Nc1c(O)cc(Br)c2nonc12	0%	.	6%	.	.	.
Cc1c(C(=S)Nc2ccccc2)cnn1-c1ccc([N+](=O)[O-])cc1	-3%	-5	23µM*	-2%[46.1 µM]	-1%[9.22 µM]	2%
Cc1ccc(C)c(-c2nnc(NC(=O)c3ccc([N+](=O)[O-])o3)o2)c1	-25%	0	-8%	3%	3.5µM*	-1%
COCCCn1c(=O)cc(C)[nH]c1=S	-9%	-39*	-8%	0%	-1%	-4%
CCOC(=O)CSC1=C(C#N)C(c2ccc(C)s2)CC(=O)N1 (stereo not given)	?	0	21µM*	-6%	0%	14%
CCCCc1ccc(S(=O)(=O)NCCc2ccncc2)cc1	-2%	1	.	-5%	0%	13%
Cc1cc(OCC(=O)Nc2cc(-c3nc4ccccc4[nH]3)ccc2C)ccc1Cl	-30%	.	?	.	5%	.
CC(C)(C)CC(=O)NCC(c1ccc2c(c1)OCO2)N1CCN(c2ccccc2)CC1 (stereo not given)	5%	.	.	.	7%	.
Cc1nn(-c2ccccc2)c2sc(C(=O)Nc3cccc(Cl)c3)cc12	4%	.	?	.	9%	.
O=C(NCc1ccncc1)C(=O)N/N=C/c1ccc(OCc2ccccc2)cc1	-2%	-2	-6%	8%	4%	1%
Cc1nn(-c2ccc(F)cc2)c(Cl)c1C(=O)OC(C)C(=O)N(C)C1CCCCC1 (stereo not given)	-7%	3	18µM*	6%	9%	0%
Cc1ccccc1NS(=O)(=O)c1cc(C(=O)Nc2cccc(N(C)S(C)(=O)=O)c2)ccc1C	?	-1	18µM*	1%	3%	-3%
O=C(NC(=S)NCc1ccc(Cl)cc1)c1ccco1	6%	0	16µM*	-19%	7%	22%
CCSc1nn(CC(=O)Nc2cccc(Cl)c2)c(N)c1S(=O)(=O)c1ccc(OC)cc1	?	.	18µM*	.	-2%	.
COc1ccc(-n2nnnc2SCC(=O)N2CCOCC2)cc1	1%	-1	?	-2%	3%	8%
C=CCn1c(SCC(=O)Nc2cc(C)on2)nc2sc3c(c2c1=O)CCCC3	-7%	-65*	14%	6%	-1%	2%
CCN(CC)CCCNC(=O)c1nn(-c2cccc(OC)c2)c(=O)c2ccccc12	-2%	-76*	.	-1%	0%	5%
Cc1c(Cl)cccc1NC(=O)CCC(=O)N/N=C/c1ccc[nH]1	?	-3	18µM*	-6%[46.1 µM]	0%	-2%
